HSF1 inh: HSF1 inhibition. 0.77% of 300,000 active. activity change, negative = inhibition, % at 7.5 µM (by protocol). NIH3T3-HGL HSE-luciferase, MG132-induced, luminescence 8 h; stronger effect = lower value;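 active = more than half of replicate wells show activity change below -50%, luminescence cut by over half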;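 also: luciferase reports HSF-1 transcriptional activity via heat shock element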
TLR4-MyD88 BLA: TLR4-MyD88 interaction inhibition in cells; inhibition, % at 8.4 µM; O00206+Q99836; 0.18% of 200,000 active; HeLa CL3-4 TLR4/MyD88 BLA complementation, FRET ratio; in the data active = inhibition above about 25%
HSF1 activator: increases HSF-1 driven luciferase reporter signal | NIH3T3-HGL HSF-1 luciferase reporter, MG132, 8 h; 100% = twice DMSO control signal | activation, % at 9 µM | 1.7% of 300,000 active;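 active = mean replicate activation of at least 50% with a set share of replicates each reaching 50%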
NOD2 RIPK2 PPI: NOD2-RIPK2 protein interaction inhibition | O43353 | CHO BLA complementation NOD2-RIPK2, CCF4 ratio | inhibition, % at 4.98 µM | 0.38% of 360,000 active; in the data active = inhibition above about 21%
Target sequence (O43353 whole entry, looked up): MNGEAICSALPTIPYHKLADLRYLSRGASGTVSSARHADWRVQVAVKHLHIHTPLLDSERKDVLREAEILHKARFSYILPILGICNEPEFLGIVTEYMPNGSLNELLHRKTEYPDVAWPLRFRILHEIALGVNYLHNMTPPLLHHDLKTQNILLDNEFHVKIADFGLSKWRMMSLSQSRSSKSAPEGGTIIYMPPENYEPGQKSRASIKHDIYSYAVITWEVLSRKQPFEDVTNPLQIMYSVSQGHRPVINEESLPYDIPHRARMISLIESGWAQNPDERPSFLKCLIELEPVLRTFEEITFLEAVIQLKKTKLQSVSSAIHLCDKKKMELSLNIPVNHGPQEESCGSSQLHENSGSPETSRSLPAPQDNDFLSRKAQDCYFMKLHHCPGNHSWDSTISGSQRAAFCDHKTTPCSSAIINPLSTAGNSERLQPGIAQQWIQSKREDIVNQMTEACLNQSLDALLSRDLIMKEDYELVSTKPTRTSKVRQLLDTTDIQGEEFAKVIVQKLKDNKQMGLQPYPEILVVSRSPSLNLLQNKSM
TLR9-MyD88 block: blocks human TLR9 binding to MyD88; CHO BLA complementation TLR9-MyD88, CCF4 FRET ratio; 0.21% of 340,000 active; Q9NR96+Q99836; inhibition, % at 4.98 µM;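 active = inhibition above the mean over all tested compounds plus 3 SD, cut at about 21% in these data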
Hits are given with their value. Sampled rows, rich in hits. Any-hit rate of the full collection: about 2.4%.

COC(=O)/C(=C1/Oc2cc(C)oc(=O)c2S1)C(F)(F)F was read as HSF1 inh -78.9, TLR4-MyD88 BLA inactive, HSF1 activator inactive, NOD2 RIPK2 PPI inactive and TLR9-MyD88 block inactive.
Screening c1ccc2c(-c3nc(-c4ccncc4)no3)cccc2c1 returned HSF1 inh inactive, TLR4-MyD88 BLA inactive, HSF1 activator 78.1, NOD2 RIPK2 PPI inactive and TLR9-MyD88 block inactive.
CCN(CC)c1ccc(/C=N/Nc2nc3ccccc3[nH]2)c(O)c1 was read as HSF1 inh inactive, TLR4-MyD88 BLA inactive, HSF1 activator 169.3, NOD2 RIPK2 PPI inactive and TLR9-MyD88 block inactive.
O=C(NCCN1CCC(n2c(=O)[nH]c3ccccc32)CC1)c1cccs1 was read as NOD2 RIPK2 PPI inactive.
`COC(=O)Cc1nnc(Nc2cccc(C)c2)c2ccccc12` gave HSF1 inh inactive, HSF1 activator inactive, NOD2 RIPK2 PPI inactive and TLR9-MyD88 block inactive.
COc1ccccc1Cc1c(-c2ccc(F)cc2)nc2ccc(Cl)cn12 was read as NOD2 RIPK2 PPI inactive.
For CC1(C)CC(=O)C(=Cc2cn(-c3ccccc3)nc2-c2ccccc2)C(=O)C1 the results were HSF1 inh inactive, HSF1 activator 147, NOD2 RIPK2 PPI inactive and TLR9-MyD88 block inactive.
For CCN1C(=O)[C@H]2[C@@H](c3ccc(-c4ccc5c(c4)OCO5)cc3)N[C@@](Cc3ccccc3)(C(=O)OC)[C@H]2C1=O the results were NOD2 RIPK2 PPI inactive and TLR9-MyD88 block inactive.
COc1ccc(C2c3c(ncn(CCCO)c3=N)Oc3ccc4ccccc4c32)cc1 (stereo not drawn) was read as HSF1 inh inactive, HSF1 activator 58, NOD2 RIPK2 PPI inactive and TLR9-MyD88 block inactive.
For CNC(=O)c1c(NC(=O)CCS(=O)(=O)c2ccc(C)cc2)sc(C)c1C the results were HSF1 inh inactive, HSF1 activator inactive, NOD2 RIPK2 PPI inactive and TLR9-MyD88 block inactive.
For CCOC(=O)c1ccc(N(CC2CO2)S(=O)(=O)c2ccc(C)cc2)cc1 (stereo not drawn) the results were NOD2 RIPK2 PPI inactive and TLR9-MyD88 block inactive.
For COc1cc(C2C(C#N)=C(N)N(N(C)C)C3=C2C(=O)CC(C)(C)C3)ccc1O (stereo not drawn) the results were HSF1 inh -76, HSF1 activator inactive, NOD2 RIPK2 PPI inactive and TLR9-MyD88 block inactive.
O=C(CN1C(=O)C2C3CCC(C3)C2C1=O)OCC(=O)c1ccc(Br)cc1 (stereo not drawn) was read as HSF1 inh inactive, HSF1 activator inactive, NOD2 RIPK2 PPI inactive and TLR9-MyD88 block inactive.
Screening CCOc1ccc(NC(=O)c2cccnc2SC)cc1 returned HSF1 inh inactive, TLR4-MyD88 BLA inactive, HSF1 activator inactive, NOD2 RIPK2 PPI inactive and TLR9-MyD88 block inactive.
For O=C(COc1ccccc1)Nc1nc(-c2cccnc2)cs1 the results were NOD2 RIPK2 PPI inactive and TLR9-MyD88 block inactive.
For COC(=O)c1ccc(OC(=O)CCN2C(=O)C3CCCCC3C2=O)cc1 (stereo not drawn) the results were HSF1 inh inactive, TLR4-MyD88 BLA inactive, HSF1 activator 60.9, NOD2 RIPK2 PPI inactive and TLR9-MyD88 block inactive.
Screening COc1ccc(C/C(C)=N/NC(=S)Nc2ccccc2F)cc1 returned HSF1 inh -64, TLR4-MyD88 BLA inactive, HSF1 activator inactive, NOD2 RIPK2 PPI inactive and TLR9-MyD88 block inactive.
`COc1ccccc1NOC(=O)CCOc1ccccc1` gave NOD2 RIPK2 PPI inactive and TLR9-MyD88 block inactive.
For C=CCn1c(C)cc(C(=O)COC(=O)[C@@H](NC(=O)c2ccccc2Cl)C(C)C)c1C the results were HSF1 inh -61, TLR4-MyD88 BLA inactive, HSF1 activator inactive, NOD2 RIPK2 PPI inactive and TLR9-MyD88 block inactive.
Screening C#CCn1cc(/C=N/Nc2nc3ccccc3[nH]2)c2ccccc21 returned HSF1 inh inactive, TLR4-MyD88 BLA inactive, HSF1 activator 370.1, NOD2 RIPK2 PPI inactive and TLR9-MyD88 block inactive.
For CCc1ccc(NC(=O)C2C3CCC(O3)C2C(=O)O)cc1 (stereo not drawn) the results were HSF1 inh -70.0, HSF1 activator inactive, NOD2 RIPK2 PPI inactive and TLR9-MyD88 block inactive.
For Cc1ccc(OC(=O)c2ccc3nc(C)sc3c2)cc1 the results were HSF1 inh -61.8, TLR4-MyD88 BLA inactive and HSF1 activator inactive.
For CCOC(=O)N/N=C\c1ccc([N+](=O)[O-])s1 the results were HSF1 inh inactive, TLR4-MyD88 BLA inactive, HSF1 activator inactive, NOD2 RIPK2 PPI inactive and TLR9-MyD88 block inactive.
Screening Cc1cccc(C)c1-n1nnnc1C1(C)CCC(=O)N1Cc1ccco1 (stereo not drawn) returned NOD2 RIPK2 PPI inactive.
Cc1nc2cc(NC(=O)CCS(=O)(=O)c3ccccc3)ccc2s1 was read as HSF1 inh inactive, TLR4-MyD88 BLA inactive, HSF1 activator 52, NOD2 RIPK2 PPI inactive and TLR9-MyD88 block inactive.
Screening CCc1ccc(OCC(=O)Nc2ccc(-c3nc4ccccc4o3)c(O)c2)cc1 returned HSF1 inh inactive, TLR4-MyD88 BLA inactive, HSF1 activator inactive, NOD2 RIPK2 PPI inactive and TLR9-MyD88 block inactive.
N#CCc1ccc(NC(=O)Nc2cccc3ccccc23)cc1 was read as HSF1 inh -78, HSF1 activator inactive, NOD2 RIPK2 PPI inactive and TLR9-MyD88 block inactive.
CC1CCCCN1C(=O)c1cc(-c2ccc(Cl)c(Cl)c2)on1 (stereo not drawn) was read as HSF1 inh inactive, TLR4-MyD88 BLA inactive, HSF1 activator 57, NOD2 RIPK2 PPI inactive and TLR9-MyD88 block inactive.
`Cc1cccc2cc(CN(Cc3ccco3)C(c3nnnn3CCc3ccccc3)C(C)C)c(=O)[nH]c12` (stereo not drawn) gave HSF1 inh inactive, TLR4-MyD88 BLA inactive, HSF1 activator 198, NOD2 RIPK2 PPI inactive and TLR9-MyD88 block inactive.
`O=C(O)Cc1sc(Nc2ccccc2)nc1-c1ccc(Cl)cc1` gave HSF1 inh inactive, TLR4-MyD88 BLA inactive, HSF1 activator inactive, NOD2 RIPK2 PPI inactive and TLR9-MyD88 block inactive.
For CC(C)c1ccccc1N=C1SCCCN1C(=O)c1cccc(N2C(=O)CCC2=O)c1 the results were HSF1 inh inactive, HSF1 activator inactive, NOD2 RIPK2 PPI inactive and TLR9-MyD88 block inactive.
O=C(O)c1cc(N2C(=O)CCC2=O)ccc1Cl was read as HSF1 inh inactive, HSF1 activator inactive, NOD2 RIPK2 PPI inactive and TLR9-MyD88 block inactive.
Cc1ccc(/C=N/N=C/c2ccc(C)s2)s1 was read as HSF1 inh inactive, TLR4-MyD88 BLA inactive, HSF1 activator 78, NOD2 RIPK2 PPI inactive and TLR9-MyD88 block inactive.
COc1ccccc1/C=C/C1=NC(=C\C=C/c2ccccc2)/C(=O)O1 was read as HSF1 inh inactive, TLR4-MyD88 BLA inactive, HSF1 activator 170.9, NOD2 RIPK2 PPI inactive and TLR9-MyD88 block inactive.
For COc1ccc(NC(=O)C2Cc3c(-c4ccc(Cl)cc4)ccnc3O2)cn1 (stereo not drawn) the results were NOD2 RIPK2 PPI inactive.
c1ccc(CCNc2nc(-c3ccccn3)cs2)cc1 was read as HSF1 inh inactive, TLR4-MyD88 BLA inactive, HSF1 activator 53, NOD2 RIPK2 PPI inactive and TLR9-MyD88 block inactive.
